Compound activity: PubChem BioAssay, several laboratories
This is a sample that favours compounds with a hit; in the whole collection about 3.8% have one here.
tim10-1 inh: inhibits growth of tim10-1 mutant yeast; S. cerevisiae tim10-1 ts strain growth, BacTiter-Glo, 24 h; inhibition, % at 20 µM; 330,000 compounds, 2.2% hits; AID 463190;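 active = inhibition of at least 40%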;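 note: mutant grown at 25 °C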
tim23-1 inh: tim23-1 yeast growth inhibition. S. cerevisiae tim23-1 growth, BacTiter-Glo luminescence, 24 h. inhibition, % at 20 µM. 330,000 compounds, 1.3% hits;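 active = growth inhibition of the mutant yeast at or above 50%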;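 note: temperature-sensitive mutant grown at 25 °C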
TIM10 inh: growth inhibitors of TIM10 yeast strain; 330,000 compounds, 1.4% hits; S. cerevisiae TIM10 strain growth, BacTiter-Glo luminescence, 24 h; inhibition, % at 10 µM; AID 463195;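 active = inhibition of 40% or more at the single tested concentration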;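 note: wild-type TIM10 isogenic control strain grown at permissive 25 °C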
PfHsp90 yeast 2: growth inhibition of yeast expressing Plasmodium Hsp90; S. cerevisiae expressing PfHsp90, BacTiter-Glo ATP, 48 h; yeast lacking PDR1 and PDR3 efflux regulators; inhibition, % at 9.4 µM; 310,000 compounds, 0.32% hits;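 active = every replicate shows inhibition above about 80%, whatever the replicate mean, limit read from the data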
B2AR ag: human beta-2 adrenergic receptor agonism by FAP | P07550 | Am2.2-beta2AR cells, FAP receptor internalization, flow cytometry | response, % (concentration not given with the values) | 340,000 compounds, 0.43% hits;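 active = response above a set limit, near 3 SD of response in nonfluorescent compounds, cut at about 42% in these data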
Target sequence (P07550 whole entry, looked up): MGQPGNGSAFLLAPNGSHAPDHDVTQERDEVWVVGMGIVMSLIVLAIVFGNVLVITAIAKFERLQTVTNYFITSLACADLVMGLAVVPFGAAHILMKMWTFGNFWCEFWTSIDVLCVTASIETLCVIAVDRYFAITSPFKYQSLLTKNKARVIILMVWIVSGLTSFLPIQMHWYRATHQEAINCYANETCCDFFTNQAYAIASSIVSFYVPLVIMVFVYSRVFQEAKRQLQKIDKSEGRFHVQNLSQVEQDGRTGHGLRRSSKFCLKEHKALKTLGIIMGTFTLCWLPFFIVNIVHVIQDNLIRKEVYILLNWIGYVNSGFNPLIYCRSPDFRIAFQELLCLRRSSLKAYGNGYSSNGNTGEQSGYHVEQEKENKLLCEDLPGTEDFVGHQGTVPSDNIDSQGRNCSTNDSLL
tim10-1 confirm: tim10-1 yeast growth inhibition, confirmed; S. cerevisiae tim10-1 ts strain growth, BacTiter-Glo, 24 h; inhibition, % at 20 µM; shares compounds with tim10-1 inh; 7,400 compounds, 56% hits;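 active = inhibition of yeast growth at or above a set limit in either of two repeat tests at 20 µM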;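 note: tim10-1 mutant grown at permissive 25 °C to find synthetic lethal compounds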
TIM10 conf: confirmation of TIM10 yeast growth inhibitors; shares compounds with TIM10 inh; S. cerevisiae tim10 strain growth, BacTiter-Glo luminescence, 24 h; inhibition, % at 10 µM; 4,600 compounds, 63% hits;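 active = inhibition of yeast growth at or above a set limit in either of two replicates at 10 µM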; note: this counterscreen used the strain with wild-type TIM10
tim23-1 conf: tim23-1 yeast growth inhibition, confirmed; AID 463218; inhibition, % at 20 µM; S. cerevisiae tim23-1 growth, BacTiter-Glo luminescence, 24 h; 4,400 compounds, 83% hits; shares compounds with tim23-1 inh;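 active = inhibition above about 39% in either of two replicate wells at 20 µM, limit read from the data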;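 note: temperature-sensitive tim23-1 mutant grown at 25 °C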
Large screens that a line does not name were inactive (follow-up assays come after a bar, where shown).

CC12CCC(=O)C=C1CCC1C2C(O)CC2(C)C1CCC2(O)C(=O)CO (stereo unspecified)	none
CC1CCN(c2ccccc2NC(=O)c2ccc(F)cc2)CC1	none
COC(=O)Cc1c(C)[nH]n(-c2cc(Cl)cc(Cl)c2)c1=O	tim10-1 inh 45, tim23-1 inh 70 | tim10-1 confirm 37 | tim23-1 conf 63
Nc1cc(=O)[nH]c(=O)n1CCc1ccccc1	none
CCCCNCCS(=O)(=O)NCc1ccc(OC)cc1	none (no result: tim10-1 inh, tim23-1 inh, TIM10 inh)
CC1=NN(C(N)=S)C(=O)C1N=Nc1cccc(Cl)c1C (stereo unspecified)	tim10-1 inh 42.9, tim23-1 inh 56.6 | tim10-1 confirm 43.5 | tim23-1 conf 62.0
COC(=O)C1=C(C)N(Cc2ccco2)C(=O)/C1=C\c1ccc([N+](=O)[O-])cc1	tim10-1 inh 62.4, tim23-1 inh 63.8, TIM10 inh 65.5 | tim10-1 confirm 77.4 | TIM10 conf 73.7 | tim23-1 conf 57.4
Cc1ccc(SCc2[nH]nc3c2C(c2ccco2)C(C#N)=C(N)O3)cc1 (stereo unspecified)	tim10-1 inh 70.8, tim23-1 inh 68.2 | tim10-1 confirm 55.0 | tim23-1 conf 50.5
CCC(CC)C(=O)N1N=C(c2ccc(NS(C)(=O)=O)cc2)CC1c1ccc(C)cc1 (stereo unspecified)	none
CC(C)CNC(=S)NC(=O)c1csc([N+](=O)[O-])c1	tim10-1 inh 41.9, tim23-1 inh 63.1 | tim10-1 confirm 32.0 | tim23-1 conf 64.3
COc1ccc(N2C(=O)C(Cl)=C(Oc3cccc(OC)c3)C2=O)cc1	tim10-1 inh 72.3, tim23-1 inh 53.4, TIM10 inh 75.4 | tim10-1 confirm 56.8 | TIM10 conf 81.5 | tim23-1 conf inactive
O=C(NC1CC(=O)N(c2ccc(Cl)cc2)C1)C1CC1 (stereo unspecified)	none (no result: PfHsp90 yeast 2)
CCCCN(C(=O)C1CCCC1)c1c(N)n(CCC)c(=O)[nH]c1=O	none (no result: PfHsp90 yeast 2)
CC[C@]12C(=O)N(C)C[C@H]([C@@H]3C(=O)N(Cc4ccccc4)C(=O)[C@@H]31)N2C(=O)c1ccc(F)cc1	none (no result: tim10-1 inh, tim23-1 inh, TIM10 inh)
COc1cc(C=O)c(Br)cc1OC1CCCC1	tim10-1 inh 48.0, tim23-1 inh 55.9, TIM10 inh 44.9 | tim10-1 confirm 33.0 | TIM10 conf 33.8 | tim23-1 conf 53.1
CNC(=O)c1c(NC(=O)c2ccco2)sc2c1CCCC2	tim10-1 inh 58.4, tim23-1 inh 57.8 | tim10-1 confirm 38.5 | tim23-1 conf 48.5
COc1ccc(Cl)cc1Nc1nnc(-c2ccncc2)s1	none
N/C(=N\OC(=O)c1ccco1)c1cccnc1	none
COc1ccc(S(=O)(=O)CC(=O)c2cc3cccc(C)c3oc2=O)cc1	tim10-1 inh 53, tim23-1 inh 65 | tim10-1 confirm inactive | tim23-1 conf 57
Cn1ncc(Cl)c1C(=O)N1CCN(c2ccccc2)CC1	none
CSc1ccccc1NC(=S)Nc1cccc(C(F)(F)F)c1	none
COc1ccc(-c2nnc(SCC(=O)Oc3ccc(C)cc3)o2)cc1	tim10-1 inh 90.7, tim23-1 inh 53.3, TIM10 inh 88.8, PfHsp90 yeast 2 105.1 | tim10-1 confirm 83.7 | TIM10 conf 91.2 | tim23-1 conf 58.2
CCOC(=O)/C=C/C(=O)OCC(=O)Nc1ccc(Cl)cc1Cl	tim10-1 inh 47.5, tim23-1 inh 53.5 | tim10-1 confirm 45.7 | tim23-1 conf 73.4
Cn1c2ccccc2c(=O)c2c(=O)n(-c3ccc(F)cc3)c(C3CCCCC3)nc21	none (no result: tim10-1 inh, tim23-1 inh, TIM10 inh)
O=C(/C=C\c1ccccc1)Oc1cccc2cccnc12	none
CCN(CC)S(=O)(=O)c1cc(NC(=O)CNc2cccc(S(=O)(=O)N3CCCC3)c2)ccc1C	none (no result: PfHsp90 yeast 2)
CCOc1cc(-c2cc(-c3ccc(N)cc3)nc(N)c2C#N)ccc1O	tim10-1 inh 41, tim23-1 inh 50 | tim10-1 confirm inactive | tim23-1 conf 53
N/C(=N\OC(=O)c1ccc(Cl)cc1Cl)c1ccccc1	tim10-1 inh 62.0, tim23-1 inh 82.3, TIM10 inh 86.6 | tim10-1 confirm 54.8 | TIM10 conf 84.0 | tim23-1 conf 78.3
Cc1ccccc1NC(=O)C1CC(=O)N(c2ccc3c4c(cccc24)CC3)C1 (stereo unspecified)	none
CCOC(=O)c1n[nH]n(-c2cc(Cl)cc(Cl)c2)c1=O	none
Oc1cc2c(cc1C(c1ccc(Cl)c(Cl)c1)N1CCCC1)OCO2 (stereo unspecified)	tim10-1 inh 49.8, tim23-1 inh 63.3 | tim10-1 confirm 38.6 | tim23-1 conf 45.0
COc1cccc(NC=C2C(=O)OC3(CCCCC3)OC2=O)c1	tim10-1 inh 66, tim23-1 inh 74, TIM10 inh 58 | tim10-1 confirm 70 | TIM10 conf 72 | tim23-1 conf 74
O=c1cc(C(Cl)(Cl)Cl)oc2c1ccc1ccccc12	tim10-1 inh 44.1, tim23-1 inh 51.7 | tim10-1 confirm inactive | tim23-1 conf 49.3
N/C(=N\OC(=O)c1ccccc1Cl)c1ccc(Cl)cc1	tim10-1 inh 53.1, tim23-1 inh 80.6, TIM10 inh 79.4 (no result: PfHsp90 yeast 2) | tim10-1 confirm 37.2 | TIM10 conf 82.5 | tim23-1 conf 71.5
COc1ccc(-[n+]2c(C)cc(/C=C3\Sc4ccccc4N3C)cc2C)cc1	tim10-1 inh 76.7, tim23-1 inh 81.5, TIM10 inh 66.2 (no result: B2AR ag) | tim10-1 confirm 76.2 | TIM10 conf 67.4 | tim23-1 conf 83.5
Cc1nc2c(ccc3nc(NC(=O)Cc4cccc5ccccc45)sc32)s1	tim10-1 inh 55.4, tim23-1 inh 59.7 | tim10-1 confirm 36.8 | tim23-1 conf 64.3
Cn1ncc(Cl)c1C(=O)N1CCN(c2ccc(Cl)c(Cl)c2)CC1	tim10-1 inh 41.2, tim23-1 inh 50.2 | tim10-1 confirm inactive | tim23-1 conf 41.5
COc1ccc2cc3cc(C(=O)Nc4ccc5c(c4)OCO5)oc3nc2c1	none
CC(C)CCNC(=S)Nc1ccc([N+](=O)[O-])cc1	tim10-1 inh 73.5, tim23-1 inh 59.8, TIM10 inh 51.6 | tim10-1 confirm 67.5 | TIM10 conf inactive | tim23-1 conf 55.7
COc1cccc(C#Cc2c(C=O)n(C)c3ccccc23)c1	none
Cc1cccc(-n2cc(-c3ccccc3)[nH]c2=S)c1	tim10-1 inh 46, tim23-1 inh 51 | tim10-1 confirm inactive | tim23-1 conf 49
